# Measured values: ChEMBL document CHEMBL1157539, “Thousands of chemical starting points for antimalarial lead identification” (Nature, 2010)
# “And” between values parts separate entries of the source, which are not always exact repeats. Equal values may be shown once.
# Assays:
# Assay type in all cases: functional
# Plasmodium falciparum [1] = test: GSK_TCMDC: Inhibition of Plasmodium falciparum 3D7 in whole red blood cells, using parasite LDH activity as an index of growth. Test compounds present at 2uM
# Plasmodium falciparum [2] = test: GSK_TCMDC: Inhibition of Plasmodium falciparum Dd2 in whole red blood cells, using parasite LDH activity as an index of growth. Test compounds present at 2uM
# HepG2 = test: GSK_TCMDC: Percent inhibition of human HepG2 cell line. Test compounds present at 10uM.
Compound,Inhibition (Plasmodium falciparum [1]),Inhibition (Plasmodium falciparum [2]),Inhibition (HepG2)
O=C(Cc1cc(=O)oc2cc(O)ccc12)N1CCC(CN2CCC(c3c[nH]c4ccccc34)CC2)CC1,94%,0%,1%
Br.Cc1ccccc1C1=CCN(CCCN2c3ccccc3Sc3ccc(Cl)cc32)CC1,90%,30%,14%
Cc1[nH]c2cc(Cl)ccc2c1C1=CCN(CCCCC2(C)C(=O)Nc3c(F)cccc32)CC1 (configuration not stated),90%,74%,14%
CC[C@H]1CN2CC[C@H]1C[C@@H]2[C@@H](OC(=O)c1ccc(Cl)cc1)c1ccnc2ccc(OC)cc12,89%,0%,0%
Cc1ccc(C2(O)CC3CCC(C2)N3C)cc1 (configuration not stated),92%,16%,0%
CN1CCC(O)(c2ccc(Br)cc2)C(C(O)c2ccc(Br)cc2)C1.CS(=O)(=O)O (configuration not stated),98%,99%,28%
O=C(NC1CCC(CN2CCC(c3c[nH]c4ccccc34)CC2)CC1)NC12CC3CC(CC(C3)C1)C2 (configuration not stated),96%,46%,37%
COc1ccc(C=CC(=O)N2CCC(CN3CCC(c4c[nH]c5ccccc45)CC3)CC2)cc1OC,94%,4%,20%
COc1ccc(CN(C2CC2)C(C)C(=O)c2[nH]c(C)c(C(C)=O)c2C)cc1 (configuration not stated),98%,64%,40%
CC[C@H]1CN2CC[C@H]1C[C@H]2[C@H](O)c1cc(-c2ccc3ccccc3c2)nc2ccc(OC)cc12.Cl,99%,99%,49%
COc1ccc(C[C@@H](C)NC[C@H](O)c2cccc(Cl)c2)cc1F,89%,75%,6%
Cc1nc2ccccc2n1C1CC2CCC(C1)N2Cc1nccn1-c1ccccc1.O=C(O)C(F)(F)F (configuration not stated),94%,96%,0%
COc1ccc(OC)c(C=CC(=O)NC2CCC(CN3CCC(c4c[nH]c5ccccc45)CC3)CC2)c1 (configuration not stated),98%,62%,43%
CCCCCCC(C)(C)c1cc(O)c2c3c(c(=O)oc2c1)CCN(Cc1ccccc1)C3.Cl,100%,99%,3%
COCCNCc1cccc(-c2ccccc2CN(C(=O)Nc2ccccc2)C2CCN(Cc3ccccc3)CC2)c1.O=C(O)C(F)(F)F,96%,51%,30%
Br.COC(=O)c1ccc(CC(C)NCC(O)c2cccc(SC(F)(F)F)c2)cc1 (configuration not stated),96%,72%,7%
NCc1cccc(-c2cccc(CN(C(=O)Nc3ccccc3)C3CCN(Cc4ccccc4)CC3)c2)c1.O=C(O)C(F)(F)F,99%,8%,3%
O=C(NC1CCC(CN2CCC(c3c[nH]c4ccccc34)CC2)CC1)c1ccc(-c2ccccc2[N+](=O)[O-])o1 (configuration not stated),100%,34%,24%
CC[C@H]1CN2CC[C@H]1C[C@H]2[C@H](O)c1cc(-c2ccc(C)cc2)nc2ccc(OC)cc12.Cl,99%,99%,22%
Cc1[nH]c2ccc(O)cc2c1C1CCN(CC2CCC(NC(=O)/C=C/c3c(Cl)cccc3Cl)CC2)CC1 (configuration not stated),100%,93%,25%

Compound,Inhibition (Plasmodium falciparum [1]),Inhibition (Plasmodium falciparum [2]),Inhibition (HepG2)
Cc1cc2ccc(CNCCc3ccccc3Br)cc2nc1N.Cl,100%,48%,0%
O=[N+]([O-])c1ccc(Oc2c(Cl)cc(S(=O)(=O)NC3CCC(CN4CCC(c5c[nH]c6ccccc56)CC4)CC3)cc2Cl)c(Cl)c1 (configuration not stated),100%,64%,30%
CCC(C)CN1CCC(N(C)c2cc(NC(=O)c3ccc(F)cc3)ccn2)CC1.O=C(O)C(F)(F)F (configuration not stated),93%,32%,4%
COC(=O)c1ccc(C[C@@H](C)NC[C@H](O)c2cccc(C(F)(F)F)c2)cc1.Cl,97%,93%,1%
O=C(/C=C/c1c(Cl)cccc1Cl)NC1CCC(CN2CCC(c3c[nH]c4ccccc34)CC2)CC1 (configuration not stated),93% and 100%,21% and 42%,54% and 39%
Cc1[nH]c2ccccc2c1C1=CCN(CCCCC2(C)C(=O)Nc3ccccc32)CC1 (configuration not stated),94%,89%,8%
CC[C@H]1CN2CC[C@H]1C[C@H]2[C@H](O)c1cc(/C=C/c2ccccc2)nc2ccc(OC)cc12,99%,99%,16%
CO/C(=C\C=C\c1cc2cc(Cl)c(Cl)cc2[nH]1)C(=O)N[C@H]1CN2CCC1CC2,82%,36%,43%
CC(C)NC(=O)Cn1cc(C2CCN(CC3CCN(C(=O)/C=C/c4ccc(Cl)c(Cl)c4)CC3)CC2)c2ccccc21.O=C(O)C(F)(F)F,97%,55%,31%
COc1cc(C=CC(=O)N2CCC(CN3CCC(c4c[nH]c5ccccc45)CC3)CC2)ccc1O,82%,25%,11%
CN1CC=C(c2c[nH]c3ccc(Sc4ccccc4)cc23)CC1.O=C(O)/C=C/C(=O)O,98%,99%,36%
CC[C@H]1CN2CC[C@@H]1C[C@H]2[C@H](O)c1ccnc2ccc(OC)cc12,100%,61%,0%
CC(C)CNCc1cccc(-c2ccccc2CN(C(=O)Nc2ccccc2)C2CCN(Cc3ccccc3)CC2)c1.O=C(O)C(F)(F)F,100%,68%,36%
COc1ccccc1CC(C)NCC(O)c1cccc(Cl)c1 (configuration not stated),97%,98%,13%
CCCc1c(C(=O)NC2CCC(CN3CCC(c4c[nH]c5ccccc45)CC3)CC2)cnn1-c1c(Cl)cc(Cl)cc1Cl (configuration not stated),100%,49%,41%
CC1=C(C(=O)NC2CCC(CN3CCC(c4c[nH]c5ccccc45)CC3)CC2)Cc2ccccc21 (configuration not stated),97% and 99%,15% and 24%,41% and 37%
COc1cccc(C(=O)C2CC2CN2CC=C(c3c(C)[nH]c4ccccc34)CC2)c1 (configuration not stated),92%,87%,13%
Cn1nc(C(F)(F)F)cc1-c1ccc(C(=O)NC2CCC(CN3CCC(c4c[nH]c5ccccc45)CC3)CC2)s1 (configuration not stated),100%,97%,45%
Br.COC(=O)c1ccc(CC(C)NCC(O)c2cccc(OC(F)(F)F)c2)cc1 (configuration not stated),98%,67%,2%
CC[C@H]1CN2CC[C@@H]1C[C@H]2[C@H](O)c1cc(N2CCSCC2)nc2ccc(OC)cc12,99%,98%,2%

Compound,Inhibition (Plasmodium falciparum [1]),Inhibition (Plasmodium falciparum [2]),Inhibition (HepG2)
Cc1cc(C)c(CC(C)NCC(O)c2cccc(C(F)(F)F)c2)c(C)c1.Cl (configuration not stated),100%,99%,0%
COc1ccc(NC(=S)NC(NC(=O)CF)C(Cl)(Cl)Cl)cc1[N+](=O)[O-] (configuration not stated),97%,0%,66%
CCN(CC)CCN1C(=O)C(O)(c2ccccc2Cl)c2c1cc(C#N)cc2C(F)(F)F (configuration not stated),88%,19%,21%
O=C(C=Cc1ccccc1C(F)(F)F)NC1CCC(CN2CCC(c3c[nH]c4ccccc34)CC2)CC1 (configuration not stated),100%,90% and 47%,47% and 73%
CC[C@H]1CN2CC[C@H]1C[C@@H]2[C@@H](O)c1cc(Cl)nc2ccc(OC)cc12,98%,82%,0%
O=C1COc2ccccc2N1CCN1CCC(NCc2ccc(-c3cccs3)cc2)CC1,87%,18%,37%
Cc1cccc2c(C3CCN(CC4CCC(NC(=O)/C=C/c5ccc(Cl)c(Cl)c5)CC4)CC3)c[nH]c12 (configuration not stated),92%,49%,97%
Cn1cc(CN2CCC(CCOC(c3ccccc3)c3ccccc3)CC2)cn1,99%,100%,27%
CC[C@H]1CN2CC[C@@H]1C[C@H]2[C@H](O)c1cc[n+]([O-])c2ccc(OC)cc12,95%,1%,0%
CC(C)n1ncc2c(C(=O)Nc3ccc(C#N)c(Cl)c3)cc(C3CC3)nc21,93%,15%,20%
O=C(/C=C/c1cc(C(F)(F)F)ccc1F)NC1CCC(CN2CCC(c3c[nH]c4ccccc34)CC2)CC1 (configuration not stated),100%,66%,5%
OC(CNC1CCCCC1)c1ccc(Cl)c(Cl)c1 (configuration not stated),99%,96%,17%
Br.CC[C@H]1CN2CCc3cc(OC)c(OC)cc3[C@@H]2C[C@@H]1C[C@H]1NCCc2c1cc(OC)c(O)c2I,100%,100%,54%
O=C(COc1ccc(Cl)cc1)N1CCC(CN2CCC(c3c[nH]c4ccccc34)CC2)CC1,89%,13%,48%
CC[C@H]1CN2CC[C@@H]1C[C@H]2[C@H](O)c1cc(N2CCC(O)CC2)nc2ccc(OC)cc12,99%,92%,15%
CCCCCc1cc(O)c2c3c(c(=O)oc2c1)CN(C)CC3,100%,99%,4%
S=C(NCCc1ccc(Cl)cc1)N1CCC(CN2CCC(c3c[nH]c4ccccc34)CC2)CC1,90%,7%,31%
CN1CC=C(c2c[nH]c3ccc(-c4ccccc4)cc23)CC1,93%,60%,14%
CC[C@H]1CN2CC[C@H]1C[C@H]2[C@H](O)c1ccnc2ccc(O)cc12.Cl,99%,2%,11%
